The whole screen tested about 360,000 compounds, of which about 17,000 (4.7%) were called active. About 5% were inconclusive and are not listed. Cut-off read from the data, not from the text of the source: active = activity change below about -50%; inconclusive = mostly about -30% to -49%; inactive = weaker than that. The full list was thinned out, with actives kept by preference.
% is set by controls: 0 for no effect and ±100 for the full control effect.

This assay in a line: qHTS for Inhibitors of Inflammasome Signaling: IL-1-beta AlphaLISA Primary Screen. The settings on record: THP-1 LPS/ATP IL-1B secretion, 16 h; at 57.5 µM, active compounds read low. In a few lines:
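Secreted IL-1B measured by AlphaLISA bead assay after 16 h compound exposure of THP-1 cells; compounds (final up to 57.5 uM) added 1 h before LPS (250 ng/mL) and ATP (1.25 mM) stimulation; lower signal means less secretion.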
For the molecule `CC(C)C1CCN(C(=O)C2CCC(=O)N(C3CCCCCC3)C2)CC1` (stereo not drawn), the activity change is -3.63% (inactive). The value for `COc1ccc(NC(=O)CSc2ncnc3[nH]ncc23)cc1` was -51% (active). The value for `CC1=C(C(=O)N2CCOCC2)CC(CC(=O)NCC2CCCCC2)C(=O)N1Cc1ccc(F)cc1` (stereo not drawn) was 3.54% (inactive). Regarding `Cc1ccc(Nc2nc(-c3ccc(O)cc3O)cs2)nc1`, the activity change is -66.7% (active).

On to `COc1ccc(Cl)cc1NC(=O)CN(C)C(=O)c1cn(-c2ccccc2)nc1-c1cccs1`, for which the activity change is -15.3% (inactive). The figure for `COc1ccc(-c2ccc3[nH]c4c(c3c2)CCN2C[C@H]3[C@H](C)ON(C)[C@H]3C[C@@H]42)cc1` is -18.3% (inactive). The value for `CCOc1ccc(/C=N/OCC(=O)NCc2cccs2)cc1` was -0.513% (inactive); that for `CCCC(=O)N1CCC1(C)C(=O)NCc1ccc(C(C)C)cc1` (stereo not drawn) was -18% (inactive). Consider `CC1(C2CC2)NC(=O)N(CC(=O)N2CCN(c3ccccc3F)CC2)C1=O` (stereo not drawn), for which the activity change is -14.2% (inactive). With `O=C1/C(=C/c2ccc(F)cc2)SC(=S)N1CCCC(=O)N1CCCCC1CCO` (stereo not drawn), the activity change is -86.6% (active). The value for `O=C(NNC(=O)c1ccc2ccccc2c1)c1ccc(Cl)cc1` was -7.64% (inactive); that for `CSc1nnc2c(n1)OC(c1cn(C)c3ccccc13)N(C(C)=O)c1ccccc1-2` (stereo not drawn) was 0.333% (inactive). Take `O=S1(=O)CC(N2CCN(CCO)CC2)CN1Cc1cn(Cc2ccc(Cl)cc2)nn1` (stereo not drawn): the activity change was 0% (inactive). The value for `COc1c(F)c(F)c(-c2csc(N)n2)c(F)c1F` was -14.1% (inactive); that for `CC(C)(C)C(=O)Nc1cccc(-c2ccc[nH]2)n1` was -1.09% (inactive).

Turning to `CCOC(=O)N(C)c1c(CC)nc2c(OCc3ccccc3C(=O)OC)cccn12`, the activity change was 6.05% (inactive).

In the case of `COc1ccc(N(C(=O)c2snc(C(N)=O)c2N)C(C(=O)NC2CCCC2)c2ccco2)cc1OC` (stereo not drawn), the activity change was 37% (inactive). The figure for `COc1ccc(CN2C(=O)C(CC(=O)NCCCCc3ccccc3)CC(C(=O)N3CCOCC3)=C2C)cc1` (stereo not drawn) is -11% (inactive). The value for `C/C(=N\NC(=O)NC1CCCCC1)c1ccc(OC(F)F)cc1OC(F)F` was -80.5% (active); that for `O=C(Nc1ccccc1)Oc1cccc2cccnc12` was -91.6% (active); that for `C=CCn1c(Cn2nnc3ccccc32)nnc1SCC(=O)N/N=C/c1cc(Br)cc(OC)c1O` was 1% (inactive). The value for `COc1ccccc1C(=O)NCCC(=O)NC1=NCCS1` was 22% (inactive); that for `COC(=O)CC(CC(=O)OC)n1cccc1` was 4.98% (inactive); that for `CCOc1ccc(NC(=O)c2ccc(NC(=O)C3CCCO3)cc2)cc1` (stereo not drawn) was -7.47% (inactive). For the molecule `NS(=O)(=O)c1ccc(NC(=S)Nc2ccc(Br)c(Cl)c2)cc1`, the activity change was -89% (active).

As for `C[C@@H]1CN([C@H](C)CO)C(=O)CCCn2nncc2CO[C@@H]1CN(C)S(=O)(=O)c1cccc(C#N)c1`, the activity change was 3.99% (inactive). The value for `Cc1ccc(SC(=O)COc2ccc(C)c(C)c2)cc1` was -70% (active); that for `COc1cccc(-c2cnc3c(NC(C)=O)cc(-c4cc(F)ccc4OC)cn23)c1` was -11.1% (inactive); that for `O=C(Nc1ccc(OCCO)cc1)c1csc([C@H]2C[C@H](O)[C@@H](CO)O2)n1` was 4.57% (inactive). The value for `COc1ccc(C(=O)NCc2ccc(Cl)cc2)cc1S(=O)(=O)N1CCCC1` was -19.3% (inactive); that for `O=C1NC(c2ccccc2)Cc2ccncc21` (stereo not drawn) was -2.81% (inactive); that for `Cc1cccc(C(=O)N2CCc3c([nH]c4ccccc34)C2CC(C)C)n1` (stereo not drawn) was 7.12% (inactive). The figure for `Cc1ccn2c(-c3csc(Nc4ccc(C(=O)O)cc4)n3)c(C)nc2c1` is 30.5% (inactive); for `CN1CCN(CCCNC(=O)c2ccc(/C=C3\Oc4ccccc4N(Cc4ccc(Cl)cc4)C3=O)cc2)CC1` it is -78% (active); for `S=C(NC1CCCCC1)NN1CCOCC1` it is 31.1% (inactive). Regarding `O=S1(=O)CCN(Cc2ccccc2)CC1`, the activity change is -15.7% (inactive). The value for `CC(=O)Nc1cccc(Nc2nc(-c3cccs3)nc3ccccc23)c1` was -65.6% (active).

For the molecule `COc1ccc(CC2c3cc(OC)c(OC)cc3CC[N+]2(C)CCC(=O)OCCCCCOC(=O)CC[N+]2(C)CCc3cc(OC)c(OC)cc3C2Cc2ccc(OC)c(OC)c2)cc1OC` (stereo not drawn), the activity change is -63.5% (active).

For the molecule `COc1cc(C(=O)N2CCN(C)CC2)cc(OC)c1OC`, the activity change is 42.7% (inactive). The figure for `COc1cccc(C(=O)NNC(=O)/C=C/c2ccccc2)c1` is 12.5% (inactive); for `C[C@@H]1CN([C@H](C)CO)C(=O)CCCn2nncc2CO[C@@H]1CN(C)C(=O)OCc1ccccc1` it is -18.7% (inactive); for `CN1CCN(c2ccc3c(c2)OC[C@H](Cc2ccccc2)NS3(=O)=O)CC1` it is 2.92% (inactive). The figure for `CN(CC(=O)NCCc1ccc(F)cc1)CC(=O)Nc1ccc(F)c(F)c1F` is -12.2% (inactive); for `COc1cccc(N(C(=O)c2snc(C(N)=O)c2N)C(C(=O)NCC2CCCO2)c2c[nH]c3ccccc23)c1` (stereo not drawn) it is -66.5% (active). The value for `CCOc1ccc(CNC(=O)C2CCCN(c3nnc(C)c4c(C)n(-c5ccccc5)nc34)C2)cc1` (stereo not drawn) was 17.4% (inactive); that for `O=C(COC(=O)/C=C/c1ccc2c(c1)OCO2)NC1CCS(=O)(=O)C1` (stereo not drawn) was -29.2% (inactive); that for `CC(=O)c1ccc(OCC(=O)N(C)C2CCS(=O)(=O)C2)cc1` (stereo not drawn) was -0.496% (inactive).

Consider `COC(=O)[C@]12CCCCC=C1N(CCC1=CCCCC1)C(=O)[C@H](CC(=O)N1CCSCC1)C2`, for which the activity change is -3.86% (inactive). The figure for `CN1CCN(C2Cc3ccc(Cl)cc3Sc3ccc(F)cc32)CC1` (stereo not drawn) is -63.5% (active); for `CCN(/N=C/c1ccc(N(C)C)cc1)c1nc2ccccc2[nH]1` it is -29.3% (inactive). The value for `CC(=O)Nc1nc2ccccc2n1Cc1ccc(C)cc1` was -12.8% (inactive); that for `COc1ccc(-c2nn(-c3ccccc3)cc2C(=O)Nc2nccs2)cc1OC` was -52.5% (active). The figure for `O=S1(=O)CCOC[C@H](Cc2ccccc2)N1Cc1ccccc1Br` is -7.15% (inactive). For `CN(CCCNC(=O)CN1C(=O)CC(C)(C)S(=O)(=O)c2ccccc21)C1CCCCC1`, the activity change was 0% (inactive).

Take `CCNC(=O)C1CCCN(C(=O)c2cc(F)ccc2C)CC1` (stereo not drawn): the activity change is 26.6% (inactive).

`CSc1ccccc1NC(=O)CN(C)CC(=O)Nc1ccc(Cl)cc1[N+](=O)[O-]`: the activity change is -0.613% (inactive).

`O=C(c1ccc(Cl)c(S(=O)(=O)N2CCCCCC2)c1)N1CCN(c2ccc(O)cc2)CC1`: the activity change is -10.9% (inactive).

As to `OC[C@@H]1CN(C2CCCC2)C[C@H](n2cnc3c(NC4CCC4)ncnc32)O1`, the activity change was 5.5% (inactive). The value for `CC(=O)NS(=O)(=O)c1ccc(N/C(N)=N/c2nc(C)cc(C)n2)cc1` was 34.9% (inactive). The figure for `CCCNC(=O)c1cc(C2CCCCN2S(=O)(=O)c2ccc(C#N)cc2)on1` (stereo not drawn) is -18.6% (inactive); for `Cc1oc2c(c1C(=O)N1CCOCC1)C(=O)c1ccccc1C2=O` it is -0.813% (inactive).

Regarding `Cc1ccc(S(=O)(=O)N2C[C@H]3C(=O)C[C@@H](c4cccc5ccccc45)N(S(=O)(=O)c4ccc(C)cc4)[C@H]3C[C@H]2c2ccc(Cl)cc2)cc1`, the activity change is 0.625% (inactive).

For the molecule `COc1cc(/C=C2/C(=O)NN(c3cccc(Cl)c3)C2=O)cc(Br)c1O`, the activity change is -15.3% (inactive). Turning to `Cc1ccc(NC(=S)N2CCCC(c3ccccc3)=N2)cc1`, the activity change was -20.4% (inactive).

With `Cc1cc(C)c(C=NNc2nc3c([nH]2)c(=O)n(C)c(=O)n3C)c(C)c1`, the activity change is -9.11% (inactive). The figure for `COC(=O)c1ccc(C23CC4(C2)[C@H](CN(Cc2cccnc2)[C@@H]4c2ccccc2)C3c2ccc(Cl)nc2)cc1` (stereo partly drawn) is 24% (inactive); for `COc1ccc(C(O)C(O)(C(=O)OC(C)C)c2ccc(C)cc2)cc1` (stereo not drawn) it is -21% (inactive). The value for `CN1CCN(C(=O)c2ccccc2NC(=O)COc2ccccc2Cl)CC1` was 7.63% (inactive). With `CCCC1C(c2ccccc2)C(C#N)(C#N)C2(C#N)CC1(N)NC2=O` (stereo not drawn), the activity change was 3.18% (inactive).

As to `COc1ccc(Cc2nnc(NC(=O)c3cc(OC)c(OC)c(OC)c3)s2)cc1OC`, the activity change was 64.7% (inactive). The figure for `Nc1nc(NCCCN2CCOCC2)nc(Nc2ccccc2)c1[N+](=O)[O-]` is -59.1% (active). The figure for `Cc1ccc(S(=O)(=O)N2CCC(C(=O)N3CCCCCCC3)CC2)cc1` is -8.84% (inactive); for `CC(=O)NCCC(=O)Nc1nc(-c2ccc3c(c2)OCCO3)cs1` it is 15.5% (inactive); for `CN(CCc1ccccc1)C(=O)c1cccc(NC(=O)Cc2cccc(NC(=O)C3CCCN(C(=O)C4CCC4)C3)c2)c1` (stereo not drawn) it is -17.1% (inactive). The figure for `CCc1cc2c(N3CCN(c4nnc(CC)s4)CC3)ncnc2s1` is -71.6% (active); for `COc1cc(C(=O)NCc2nnc(SCC(=O)c3ccc(Cl)cc3)o2)cc(OC)c1OC` it is 9.13% (inactive); for `O=C(CCN1C(=O)c2ccccc2C1=O)C1=NN[C@@H]2C(=O)N(c3ccc(F)cc3)C(=O)[C@H]12` it is 5.83% (inactive). Regarding `COc1ccccc1NC(=O)C(C)OC(=O)CC1CCCC1` (stereo not drawn), the activity change is 23.8% (inactive).

`Cc1cc(C)nc(NC(=O)c2cccc([N+](=O)[O-])c2)c1`: the activity change is -4.03% (inactive).

Regarding `CC(C)CCNC(=O)c1[nH]c(C(F)(F)F)nc1-c1ccccc1`, the activity change is 28.5% (inactive). On to `CCCNC(=O)C1(C)CCN(C(=O)c2ccc(F)cc2Cl)C1` (stereo not drawn), for which the activity change is 16.4% (inactive).

On to `N#Cc1c(N)n(CCOC(=O)c2ccc(Cl)cc2)c2nc3ccccc3nc12`, for which the activity change is -16.3% (inactive).

For the molecule `COc1ccc(-c2cc(C(F)(F)F)nc(S(C)(=O)=O)n2)cc1OC`, the activity change was -105% (active).

For the molecule `COCCn1cnc2c1c(=O)n(Cc1ccc(Br)cc1)c(=O)n2Cc1ccccc1`, the activity change is -61.2% (active). The value for `CCOC(=O)CNC(=O)CSc1ncccc1-c1nc2ccccc2[nH]1` was 16.2% (inactive); that for `Cc1cc(C)n2nc(SCC(=O)NC(=O)NCc3ccco3)nc2n1` was 34.3% (inactive).

In the case of `CC(C)CCN1C(=O)c2ccc(C(=O)Nc3cccc(S(N)(=O)=O)c3)cc2C1=O`, the activity change was -61% (active).

As for `CC(Oc1ccc(Cl)cc1)c1ccnn1S(C)(=O)=O` (stereo not drawn), the activity change was -4.95% (inactive).

These data come from PubChem BioAssay AID743279 (National Center for Advancing Translational Sciences (NCATS), 2014).
